# Laboratory results from PubChem BioAssay (NCATS).
# Several values for one entry are separate records, joined by “and”; a condition that tells them apart may be missing. Equal values may be shown once. Results filed as inconclusive are left out. Activity calls are given as the source filed them. Calls follow the shape of the dose curve; as a rule, active = well fitted inhibition curve with a large enough effect; inconclusive = small, poorly fitted or top-dose-only effect; inactive = no such curve, though single readings can be large or run the other way.
# Test: qHTS assay to identify inhibitors of the type 1 interferon - major histocompatibility complex class I in skeletal muscle: Counter screen cell viability and HiBit confirmation (AID 1347412); also: nearly all actives have a fitted effect of over 60% in size
# Settings: iHSKM muscle cells + IFN-b, HiBiT or CellTiter-Glo, 24 h; HiBiT
# Excerpt: Assay Submitter (PI): Travis B. Kinder Ph.D. & James Inglese Ph.D. Assay Development and Screening Technology Laboratory (ADST) National Center for Advancing Translational Sciences (NCATS), Rockville, MD National Institute of Health (NIH), Bethesda, Maryland Idiopathic inflammatory myopathies, collectively referred to as myositis, are a group of rare autoimmune diseases characterized by skeletal muscle inflammation, weakness, and usually accompanied by systemic pathologies of the skin, lungs, or vasculature. Current immunosuppressive therapies and glucocorticoids are often not curative and are accompanied by harsh side effects, especially in children with juvenile myositis. We initiated a drug repurposing and development program to identify more targeted, less toxic therapeutics to treat myositis. Although its cause is not known, muscle from a subset of patients have an abundance of the inflammatory type 1 interferon (IFN) and a down-stream product major histocompatibility complex class I (MHC class I), which are both thought to contribute to damage and weakness. We conducted quantitative high throughput screening on 6,576 compounds (4,679 unique) through a series of cell-based assays to identify those that inhibit the IFN-stimulated expression of MHC class I in muscle precursor cells (myoblasts). The compound identification and evaluation strategy utilized a primary screen with reporter-tagged MHC class I in genome-engineered myoblasts, ATP content counter screen for viability, HLA-ABC immunofluorescence secondary screen, and HLA-B RT-qPCR tertiary screen. The primary screen utilized CRISPR/Cas9 genome-engineering of immortalized human myoblasts, C25cl48, where a pro-luminescent reporter HiBit was fused to the C-terminus of endogenous MHC class I allele HLA-B*08:01 (HLA-B HiBit myoblasts). HiBit is an 11 amino acid fragment of NanoLuc luminescent reporter (Promega Corporation), and when complexed to the larger LgBit fragment, the reconstituted enzyme produces light in the presence of furimazine substrate (Schwinn et al., 2018). Briefly, HLA-B HiBit myoblasts were plated into 1536-well plates, treated with 4.0 ng/ml human IFN-beta and 650 inhibitory compounds identified from primary screening in a 12-point, 1:3 titration with a high final concentration of 46 uM. Compounds were pinned into duplicate plates, with one for HiBit confirmation and one for ATP content viability assay. After 24 hrs of treatment, cells were assayed by either Nano-Glo HiBiT Lytic Detection System (Promega) or CellTiter Glo (Promega), and luminescence measured by a ViewLux 1430 Ultra HTS (Perkin Elmer). References: Schwinn MK, Machleidt T, Zimmerman K, Eggers CT, Dixon AS, Hurst R, Hall MP, Encell LP, Binkowski BF, Wood K V. 2018. CRISPR-Mediated Tagging of Endogenous Proteins with a Luminescent Peptide. ACS Chem Biol 13:467-474. doi:10.1021/acschembio.7b00549
# PROTOCOL TABLE (as described by Inglese et al., 2007) SEQUENCE No. (e.g., 1, 2, 3, etc.); […] (e.g., Cells, Incubation, Reagent, etc.); VALUE; DESCRIPTION 1a; Cells; 5 uL; Use a Multidrop Combi (Thermo Scientific) to seed 300 cells/well into 16 Greiner 1536 well white/solid bottom, high base, TC plates in 5 ul/well of iHSKM growth medium (GM) without dexamethasone into columns 1+2. Add metal lids with gas-exchange holes 1b; Cells; 5 uL; Use a Multidrop Combi (Thermo Scientific) to seed 300 cells/well into 16 Greiner 1536 well white/solid bottom, high base, TC plates in 5 ul/well of iHSKM GM without dexamethasone + 4 ng/ml IFN-b into columns 3 - 48. Add metal lids with gas-exchange holes 2; Incubate; 1 hr; Incubate at 37 C, 5% CO2, 95% RH 3; Compounds; 23 nl; Use Pin Tool (Wako) to transfer DMSO control, 92 uM final digitonin cytotoxic control, ruxolitinib IFN-b inhibitor control [High Concentration = 80 uM final, 16-pt, 1:2 in duplicate], and library compounds in DMSO. […]
# % is scaled to controls: 0 for no effect and ±100 for the full control effect; potency is read from the fitted curve at half-maximal effect.
row,SMILES,Potency
1,CCN(CC)CCOc1ccc(Nc2ncc3cc(-c4c(Cl)cccc4Cl)c(=O)n(C)c3n2)cc1,557 nM (active) and 883 nM (active)
2,COc1cc(Nc2c(C#N)cnc3cc(OCCCN4CCN(C)CC4)c(OC)cc23)c(Cl)cc1Cl,11.1 µM (active)
3,O=Nc1c(-c2c(O)[nH]c3cc(Br)ccc23)[nH]c2ccccc12,22.2 µM (active)
4,CC(C)C[C@H](NC(=O)[C@H](Cc1ccccc1)NC(=O)c1cnccn1)B(O)O,0.0313 µM (active)

# Same assay, conditions: iHSKM muscle cells + IFN-b, HiBiT or CellTiter-Glo, 24 h; HiBiT; at 45.9 µM (top of the series)
row,SMILES,"activity change, negative = inhibition"
1,NC(=NCc1ccccc1)NC(=O)c1nc(Cl)c(N)nc1N,-27.7% (inactive)
2,Clc1ccc(C(Cn2ccnc2)OCc2ccc(Sc3ccccc3)cc2)c(Cl)c1 (stereo unspecified),-10.3% (inactive)
3,COC(=O)C1=C(C)NC(C)=C(C(=O)OCCCN2CCC(c3ccccc3)(c3ccccc3)CC2)C1c1cccc([N+](=O)[O-])c1 (stereo unspecified),4.03% (inactive)
4,CC1(C)CCC(C)(C)c2cc(NC(=O)c3ccc(C(=O)O)cc3)ccc21,1.95% (inactive)

# Same assay, conditions: iHSKM muscle cells + IFN-b, HiBiT or CellTiter-Glo, 24 h; Viability
row,SMILES,Potency
1,CCN(CC)CCOc1ccc(Nc2ncc3cc(-c4c(Cl)cccc4Cl)c(=O)n(C)c3n2)cc1,12.5 µM (active) and 2.79 µM (active)
2,COc1cc(Nc2c(C#N)cnc3cc(OCCCN4CCN(C)CC4)c(OC)cc23)c(Cl)cc1Cl,24.9 µM (active)
3,CN(C)c1ccc2nc3ccc(=[N+](C)C)cc-3sc2c1,15.7 µM (active)

# Same assay, conditions: iHSKM muscle cells + IFN-b, HiBiT or CellTiter-Glo, 24 h; Viability; at 45.9 µM (top of the series)
row,SMILES,"activity change, negative = inhibition"
1,NC(=NCc1ccccc1)NC(=O)c1nc(Cl)c(N)nc1N,-20.2% (inactive)
2,CCCOc1ccc2nc(NC(=O)OC)[nH]c2c1,-24.3% (inactive)
3,Clc1ccc(C(Cn2ccnc2)OCc2ccc(Sc3ccccc3)cc2)c(Cl)c1 (stereo unspecified),-8.18% (inactive)
4,COC(=O)C1=C(C)NC(C)=C(C(=O)OCCCN2CCC(c3ccccc3)(c3ccccc3)CC2)C1c1cccc([N+](=O)[O-])c1 (stereo unspecified),-24.5% (inactive)
5,CC1(C)CCC(C)(C)c2cc(NC(=O)c3ccc(C(=O)O)cc3)ccc21,-0.914% (inactive)
